In the supplement of paper PMC8728848:
Only a selection was taken, and the strongest signals are over-represented in it overall.

Columns and labels:
Assay in all cases: glycan array binding signal (z-score within array); higher = stronger binding
Conditions in all cases: glycan notation: IUPAC condensed, linker removed
[1] = molecular target: Fuc(a1-2)Gal(b1-3)GalNAc(a1-3)[Fuc(a1-2)]Gal(b1-4)GlcNAc
Procedure, shortened: (§1)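 The binding signal is a Z-score computed within each array and averaged over linkers. Arrays of the same protein sequence at different concentrations or buffers were also averaged together. Data originate from 3228 arrays in the Consortium for Functional Glycomics database, kept only where the protein sequence was available.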

[2] = molecular target: Fuc(a1-2)Gal(b1-3)GlcNAc(b1-3)[Gal(b1-4)GlcNAc(b1-6)]Gal(b1-4)Glc
Procedure, shortened: as §1

[3] = molecular target: Fuc(a1-2)Gal(b1-4)GlcNAc(b1-6)GalNAc
Procedure, shortened: as §1

[4] = molecular target: Fuc(a1-2)Gal3S(b1-4)GlcNAc
Procedure, shortened: as §1

Fuc(a1-2)[Gal(a1-3)]Gal = molecular target: Fuc(a1-2)[Gal(a1-3)]Gal
Procedure, shortened: as §1

[5] = molecular target: Fuc(a1-2)[GalNAc(a1-3)]Gal(b1-3)GlcNAc
Procedure, shortened: as §1

Fuc(a1-4)GlcNAc = molecular target: Fuc(a1-4)GlcNAc
Procedure, shortened: as §1

[6] = molecular target: Gal(a1-3)Gal(b1-3)GlcNAc(b1-6)GalNAc
Procedure, shortened: as §1

[7] = molecular target: Gal(a1-3)Gal(b1-4)GlcNAc(b1-2)Man(a1-3)[Gal(a1-3)Gal(b1-4)GlcNAc(b1-2)Man(a1-6)]Man(b1-4)GlcNAc(b1-4)GlcNAc
Procedure, shortened: as §1

Gal(b1-3)GalNAc = molecular target: Gal(b1-3)GalNAc
Procedure, shortened: as §1

[8] = molecular target: Gal(b1-3)GalNAc(a1-3)[Fuc(a1-2)]Gal(b1-4)Glc
Procedure, shortened: as §1

[9] = molecular target: Gal(b1-3)GlcNAc(b1-2)Man(a1-3)[Gal(b1-3)GlcNAc(b1-2)Man(a1-6)]Man(b1-4)GlcNAc(b1-4)GlcNAc
Procedure, shortened: as §1

[10] = molecular target: Gal(b1-3)GlcNAc(b1-2)[Gal(b1-3)GlcNAc(b1-6)]Man(a1-6)[Gal(b1-3)GlcNAc(b1-2)Man(a1-3)]Man(b1-4)GlcNAc(b1-4)GlcNAc
Procedure, shortened: as §1

[11] = molecular target: Gal(b1-3)GlcNAc(b1-3)Gal(b1-3)GlcNAc
Procedure, shortened: as §1

[12] = molecular target: Gal(b1-3)[GlcNAc(b1-6)]GalNAc
Procedure, shortened: as §1

[13] = molecular target: Gal(b1-3)[Neu5Ac(a2-6)]GlcNAc(b1-4)Gal(b1-4)Glc
Procedure, shortened: as §1

[14] = molecular target: Gal(b1-4)GlcNAc(b1-3)Gal(b1-3)GalNAc
Procedure, shortened: as §1

[15] = molecular target: Gal(b1-4)GlcNAc(b1-3)Gal(b1-4)GlcNAc(b1-2)[Gal(b1-4)GlcNAc(b1-3)Gal(b1-4)GlcNAc(b1-6)]Man(a1-6)[Gal(b1-4)GlcNAc(b1-3)Gal(b1-4)GlcNAc(b1-2)Man(a1-3)]Man(b1-4)GlcNAc(b1-4)[Fuc(a1-6)]GlcNAc
Procedure, shortened: as §1

[16] = molecular target: Gal(b1-4)GlcNAc(b1-3)Gal(b1-4)GlcNAc(b1-3)Gal(b1-4)GlcNAc(b1-2)Man(a1-3)[Gal(b1-4)GlcNAc(b1-3)Gal(b1-4)GlcNAc(b1-3)Gal(b1-4)GlcNAc(b1-2)Man(a1-6)]Man(b1-4)GlcNAc(b1-4)[Fuc(a1-6)]GlcNAc
Procedure, shortened: as §1

[17] = molecular target: Gal(b1-4)GlcNAc(b1-3)Gal(b1-4)GlcNAc(b1-3)Gal(b1-4)GlcNAc(b1-2)[Gal(b1-4)GlcNAc(b1-3)Gal(b1-4)GlcNAc(b1-3)Gal(b1-4)GlcNAc(b1-6)]Man(a1-6)[Gal(b1-4)GlcNAc(b1-3)Gal(b1-4)GlcNAc(b1-3)Gal(b1-4)GlcNAc(b1-2)Man(a1-3)]Man(b1-4)GlcNAc(b1-4)[Fuc(a1-6)]GlcNAc
Procedure, shortened: as §1

[18] = molecular target: Gal(b1-4)GlcNAc(b1-3)[Fuc(a1-3)GlcNAc(b1-6)]Gal(b1-4)Glc
Procedure, shortened: as §1

[19] = molecular target: Gal(b1-4)GlcNAc(b1-6)GalNAc
Procedure, shortened: as §1

[20] = molecular target: Gal(b1-4)GlcNAc(b1-6)[Gal(b1-3)]GalNAc
Procedure, shortened: as §1

[21] = molecular target: GalNAc(b1-3)Gal(a1-4)Gal(b1-4)GlcNAc(b1-3)Gal(b1-4)Glc
Procedure, shortened: as §1

GalNAc(b1-3)GalNAc = molecular target: GalNAc(b1-3)GalNAc
Procedure, shortened: as §1

[22] = molecular target: GalNAc3S(b1-4)[Fuc(a1-3)]GlcNAc
Procedure, shortened: as §1

[23] = molecular target: Glc(a1-6)Glc(a1-6)Glc(a1-6)Glc
Procedure, shortened: as §1

Glc(b1-4)Glc = molecular target: Glc(b1-4)Glc
Procedure, shortened: as §1

GlcA(b1-6)Gal = molecular target: GlcA(b1-6)Gal
Procedure, shortened: as §1

[24] = molecular target: GlcNAc(b1-3)Gal(b1-4)GlcNAc(b1-2)[GlcNAc(b1-3)Gal(b1-4)GlcNAc(b1-6)]Man(a1-6)[GlcNAc(b1-3)Gal(b1-4)GlcNAc(b1-2)Man(a1-3)]Man(b1-4)GlcNAc(b1-4)GlcNAc
Procedure, shortened: as §1

[25] = molecular target: GlcNAc(b1-3)Gal(b1-4)GlcNAc(b1-3)Gal(b1-4)GlcNAc(b1-3)Gal(b1-4)GlcNAc(b1-2)Man(a1-3)[GlcNAc(b1-3)Gal(b1-4)GlcNAc(b1-3)Gal(b1-4)GlcNAc(b1-3)Gal(b1-4)GlcNAc(b1-2)Man(a1-6)]Man(b1-4)GlcNAc(b1-4)GlcNAc
Procedure, shortened: as §1

[26] = molecular target: GlcNAc(b1-3)Gal(b1-4)GlcNAc(b1-3)Gal(b1-4)GlcNAc(b1-3)Gal(b1-4)GlcNAc(b1-2)[GlcNAc(b1-3)Gal(b1-4)GlcNAc(b1-3)Gal(b1-4)GlcNAc(b1-3)Gal(b1-4)GlcNAc(b1-6)]Man(a1-6)[GlcNAc(b1-3)Gal(b1-4)GlcNAc(b1-3)Gal(b1-4)GlcNAc(b1-3)Gal(b1-4)GlcNAc(b1-2)Man(a1-3)]Man(b1-4)GlcNAc(b1-4)[Fuc(a1-6)]GlcNAc
Procedure, shortened: as §1

[27] = molecular target: GlcNAc(b1-3)Gal(b1-4)GlcNAc(b1-3)Gal(b1-4)GlcNAc(b1-3)Gal(b1-4)GlcNAc(b1-3)Gal(b1-4)GlcNAc(b1-2)Man(a1-3)[GlcNAc(b1-3)Gal(b1-4)GlcNAc(b1-3)Gal(b1-4)GlcNAc(b1-3)Gal(b1-4)GlcNAc(b1-3)Gal(b1-4)GlcNAc(b1-2)Man(a1-6)]Man(b1-4)GlcNAc(b1-4)GlcNAc
Procedure, shortened: as §1

[28] = molecular target: GlcNAc(b1-3)Gal(b1-4)GlcNAc(b1-3)Gal(b1-4)GlcNAc(b1-3)GalNAc
Procedure, shortened: as §1

[29] = molecular target: GlcNAc(b1-3)[GlcNAc(b1-6)]Gal(b1-4)GlcNAc
Procedure, shortened: as §1

GlcNAc(b1-4)GlcNAc = molecular target: GlcNAc(b1-4)GlcNAc
Procedure, shortened: as §1

[30] = molecular target: Man(a1-2)Man(a1-3)[Man(a1-2)Man(a1-6)]Man
Procedure, shortened: as §1

[31] = molecular target: Man(a1-3)[Man(a1-6)]Man(b1-4)GlcNAc(b1-4)[Fuc(a1-6)]GlcNAc
Procedure, shortened: as §1

[32] = molecular target: Neu5Ac(a2-3)Gal(b1-3)GalNAc6S
Procedure, shortened: as §1

[33] = molecular target: Neu5Ac(a2-3)Gal(b1-3)]Neu5Ac(a2-3)Gal(b1-4)]GlcNAc
Procedure, shortened: as §1

[34] = molecular target: Neu5Ac(a2-3)Gal(b1-4)GlcNAc(b1-3)Gal(b1-4)GlcNAc(b1-3)Gal(b1-4)GlcNAc(b1-2)Man(a1-3)[Neu5Ac(a2-3)Gal(b1-4)GlcNAc(b1-3)Gal(b1-4)GlcNAc(b1-3)Gal(b1-4)GlcNAc(b1-2)Man(a1-6)]GalNAc
Procedure, shortened: as §1

[35] = molecular target: Neu5Ac(a2-3)Gal(b1-4)GlcNAc(b1-6)[Gal(b1-3)]GalNAc
Procedure, shortened: as §1

[36] = molecular target: Neu5Ac(a2-3)Gal(b1-4)[Fuc(a1-3)]GlcNAc6S
Procedure, shortened: as §1

[37] = molecular target: Neu5Ac(a2-3)[GalNAc(b1-4)]Gal(b1-4)Glc
Procedure, shortened: as §1

[38] = molecular target: Neu5Ac(a2-6)Gal(b1-4)GlcNAc(b1-2)Man(a1-3)[GlcNAc(b1-4)][Neu5Ac(a2-6)Gal(b1-4)GlcNAc(b1-2)Man(a1-6)]Man(b1-4)GlcNAc(b1-4)GlcNAc
Procedure, shortened: as §1

[39] = molecular target: Neu5Ac(a2-6)Gal(b1-4)GlcNAc(b1-2)Man(a1-6)Man(b1-4)GlcNAc(b1-4)GlcNAc
Procedure, shortened: as §1

[40] = molecular target: Neu5Ac(a2-6)Gal(b1-4)GlcNAc(b1-3)Gal(b1-4)GlcNAc(b1-3)Gal(b1-4)GlcNAc(b1-2)Man(a1-3)[Neu5Ac(a2-6)Gal(b1-4)GlcNAc(b1-3)Gal(b1-4)GlcNAc(b1-3)Gal(b1-4)GlcNAc(b1-2)Man(a1-6)]GalNAc
Procedure, shortened: as §1

[41] = molecular target: Neu5Ac(a2-6)Gal(b1-4)GlcNAc(b1-3)Gal(b1-4)GlcNAc(b1-3)[Neu5Ac(a2-6)Gal(b1-4)GlcNAc(b1-3)Gal(b1-4)GlcNAc(b1-6)]GalNAc
Procedure, shortened: as §1

[42] = molecular target: Neu5Ac(a2-6)Gal(b1-4)GlcNAc(b1-3)Gal(b1-4)[Fuc(a1-3)]GlcNAc(b1-3)Gal(b1-4)[Fuc(a1-3)]GlcNAc
Procedure, shortened: as §1

Neu5Ac(a2-6)GalNAc = molecular target: Neu5Ac(a2-6)GalNAc
Procedure, shortened: as §1

[43] = molecular target: Neu5Ac(a2-8)Neu5Ac(a2-3)Gal(b1-4)GlcNAc
Procedure, shortened: as §1

[44] = molecular target: Neu5Gc(a2-3)Gal(b1-4)GlcNAc
Procedure, shortened: as §1

Neu5Gc(a2-6)GalNAc = molecular target: Neu5Gc(a2-6)GalNAc
Procedure, shortened: as §1

B1: MpAFP NterminalRI GFP (Marinomonas primoryensis) (protein)
chain: MSDNQFPFATLGNAIGFITKLDGSVTVQSIDGQERVLKLGDPIFFGETVLTGGSGSVTIAFVDGTDVVIGGDSIVEMTDEIYNTGDNEDLVADSSSEIDALQNAILAGDDPTLIQDAPAAGNTLADQQRVDVSIERNDNSAQAGFGVDTQSSLPTYGYDTDNGNGGQATEREYSAPSLSRTLNQSPLLEHHHHHH
glycan array binding signal (z-score) [1]: -0.525
glycan array binding signal (z-score) [2]: -0.221
glycan array binding signal (z-score) [3]: 1.68
glycan array binding signal (z-score) [4]: -0.495
glycan array binding signal (z-score) (Fuc(a1-2)[Gal(a1-3)]Gal): -0.494
glycan array binding signal (z-score) [5]: -0.215
glycan array binding signal (z-score) (Fuc(a1-4)GlcNAc): 2.46
glycan array binding signal (z-score) [6]: -0.446
glycan array binding signal (z-score) [7]: -0.164
glycan array binding signal (z-score) (Gal(b1-3)GalNAc): -0.228
glycan array binding signal (z-score) [8]: -0.422
glycan array binding signal (z-score) [9]: -0.119
glycan array binding signal (z-score) [10]: -0.305
glycan array binding signal (z-score) [11]: -0.424
glycan array binding signal (z-score) [12]: -0.473
glycan array binding signal (z-score) [13]: -0.565
glycan array binding signal (z-score) [14]: -0.412
glycan array binding signal (z-score) [15]: 4.16
glycan array binding signal (z-score) [16]: 0.649
glycan array binding signal (z-score) [17]: 2.76
glycan array binding signal (z-score) [18]: -0.081
glycan array binding signal (z-score) [19]: -0.473
glycan array binding signal (z-score) [20]: 0.083
glycan array binding signal (z-score) [21]: -0.509
glycan array binding signal (z-score) (GalNAc(b1-3)GalNAc): -0.576
glycan array binding signal (z-score) [22]: -0.39
glycan array binding signal (z-score) [23]: -0.16
glycan array binding signal (z-score) (Glc(b1-4)Glc): 0.784
glycan array binding signal (z-score) (GlcA(b1-6)Gal): -0.407
glycan array binding signal (z-score) [24]: 6.32
glycan array binding signal (z-score) [25]: 6.83
glycan array binding signal (z-score) [26]: 2.6
glycan array binding signal (z-score) [27]: 0.255
glycan array binding signal (z-score) [28]: -0.344
glycan array binding signal (z-score) [29]: -0.441
glycan array binding signal (z-score) (GlcNAc(b1-4)GlcNAc): 4.84
glycan array binding signal (z-score) [30]: 2.93
glycan array binding signal (z-score) [31]: -0.195
glycan array binding signal (z-score) [32]: -0.078
glycan array binding signal (z-score) [33]: -0.531
glycan array binding signal (z-score) [34]: 2.98
glycan array binding signal (z-score) [35]: 3.31
glycan array binding signal (z-score) [36]: -0.574
glycan array binding signal (z-score) [37]: -0.63
glycan array binding signal (z-score) [38]: -0.202
glycan array binding signal (z-score) [39]: -0.385
glycan array binding signal (z-score) [40]: 1.24
glycan array binding signal (z-score) [41]: -0.027
glycan array binding signal (z-score) [42]: -0.212
glycan array binding signal (z-score) (Neu5Ac(a2-6)GalNAc): -0.388
glycan array binding signal (z-score) [43]: -0.655
glycan array binding signal (z-score) [44]: -0.632
glycan array binding signal (z-score) (Neu5Gc(a2-6)GalNAc): 3.75
